Screens from PubChem.
LmPK inhibitor: inhibitors of Leishmania mexicana pyruvate kinase | AID 1721 | purified LmPK, Kinase-Glo ATP luminescence, 1 h | Q27686 | Potency, µM (doses to about 57.5 µM), inactives show at the highest dose activity change, negative = inhibition, hits mostly inhibitors | actives 0.37% (n = 290,000); note: potency is the fitted concentration of half-maximal effect; % is set by controls: 0 for no effect and ±100 for the full control effect
Target sequence (Q27686 whole entry, looked up): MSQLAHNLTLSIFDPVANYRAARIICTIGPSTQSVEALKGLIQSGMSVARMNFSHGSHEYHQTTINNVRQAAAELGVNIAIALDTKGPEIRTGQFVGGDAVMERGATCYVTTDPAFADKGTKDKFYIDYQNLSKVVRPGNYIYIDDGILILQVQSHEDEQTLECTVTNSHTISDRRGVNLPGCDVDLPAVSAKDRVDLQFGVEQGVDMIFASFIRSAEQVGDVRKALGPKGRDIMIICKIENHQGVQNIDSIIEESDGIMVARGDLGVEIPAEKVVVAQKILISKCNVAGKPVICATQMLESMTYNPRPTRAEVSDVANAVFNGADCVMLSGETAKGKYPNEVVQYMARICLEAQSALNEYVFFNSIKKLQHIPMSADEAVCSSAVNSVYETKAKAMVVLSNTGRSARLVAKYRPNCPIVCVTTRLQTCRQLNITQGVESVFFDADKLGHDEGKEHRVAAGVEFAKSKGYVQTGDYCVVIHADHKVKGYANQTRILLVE
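0.1 nM LmPK, 0.5 mM PEP, 0.1 mM ADP; 50 mM imidazole pH 7.2, 7 mM MgCl2, 50 mM KCl; 1 h RT. Kinase-Glo luminescence readout, normalized to no-enzyme (full inhibition) and uninhibited wells.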
Shiga toxin inh: inhibitors of Shiga toxin in Vero cells; Vero cells, Shiga toxin protein synthesis inhibition reporter; inhibition, % at 38.7 µM; actives 9.2% (n = 290,000); AID 2315; in the data active = inhibition mostly above about 28%, no sharp cut-off; inactive = mostly below about 43%; note: 0% is about no effect
Giardia FBPA inh: inhibitors of Giardia lamblia fructose-1,6-bisphosphate aldolase. purified Giardia FBPA. A8B2U2. actives 0.71% (n = 290,000). AID 2451. Potency, µM (series often up to 59.6 µM), for the others: at the top dose activity, negative = inhibition, usual class: inhibitors; note: potency is the fitted concentration of half-maximal effect; % is set by controls: 0 for no effect and ±100 for the full control effect; nearly all actives have a fitted effect of over 55% in size
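40 nM FBPA preincubated 10 min at RT with compound (up to 57.5 uM final), then substrate plus GAPDH/TPI/NAD/arsenate coupling and diaphorase/resazurin added. Fluorescence read after 20 min at RT, 525/598 nm.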
NS1 inh: blocks influenza NS1 protein function. Potency, µM (top dose mostly 46.1 µM), without a hit: top-dose activity, positive = more growth. actives 0.4% (n = 270,000). AID 2326; calls by dose curve; note: potency is the fitted concentration of half-maximal effect; actives are rising curves; nearly all actives have a fitted effect of over 50% in size
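Compounds were scored for reversing the slow growth caused by influenza A NS1 in S. cerevisiae, measured by optical density at 600 nm. Assay medium contained 2% galactose at pH 6.0; NS1-free yeast of the same strain were the positive control.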
Cycloheximide cs: counter-screen for Shiga toxin inhibitors: cycloheximide protein synthesis inhibition | cell reporter, cycloheximide protein synthesis inhibition counterscreen | max response, % | actives 12% (n = 300,000); in the data active = max response mostly above about 13%, no sharp cut-off; inactive = mostly below about 14%; note: read at 38.3 µM for the half of the compounds with a filed dose; 0% is about no effect
Numbers without * were called inactive; u = inconclusive; x = no result shown; + = active, no number. Shown are actives, neighbours in structure and some others; about 14% of the full set was active somewhere. Unless noted, calls come from the whole dose curve; as a rule, active = well fitted curve in the direction sought with a large enough effect; inconclusive = small, poorly fitted or top-dose-only effect, or another doubt; inactive = no such curve, though single readings can be large; an effect the other way counts as inactive or inconclusive.

SMILES	LmPK inhibitor	Shiga toxin inh	Giardia FBPA inh	NS1 inh	Cycloheximide cs
CC(C)C[C@H](N)c1nnc(S(=O)(=O)Cc2cccc(F)c2)o1	5%	29	0%	-177%	32*
CC(C)(Cl)C1Cc2cc3ccc(=O)oc3cc2O1 (stereo unspecified)	4%	47*	6%	-4%	31*
Cc1ccc(-c2ccc(SCC(=O)Nc3cc(C)on3)nn2)cc1	0%	13	4%	x	6
Cc1cc(NC(=O)c2cccc(F)c2)ncc1NC(=O)c1ccco1	u	50	-13%	-13%	21*
CC(C)c1ccc(Nc2ccc(C(=O)O)cc2[N+](=O)[O-])cc1	4%	43	21%	-89%	19*
NS(=O)(=O)c1ccc(NC(=O)Nc2cccc(Cl)c2)cc1	-3%	25	-10%	5%	19*
COC(Cn1c2c(c3cc(C)ccc31)CCCC2NCc1ccccc1)OC (stereo unspecified)	0%	-2	-7%	-2%	-2
CCCc1cc(=O)n2[nH]c(-c3ccc(Br)cc3)cc2n1	-2%	14*	-14%	-14%	38*
Cc1ccccc1NS(=O)(=O)c1ccc(NS(=O)(=O)c2cccs2)cc1	3%	-7	8%	14%	2
COc1ccc(CNC(=O)c2ccc3c(c2)N(C)C(=O)CS3=O)cc1 (stereo unspecified)	17%	-5	2%	14µM*	-4
CCCc1ncc(CN2CCCC(C(=O)Nc3ccc(-c4cccc(OC)c4)cc3)C2)cn1 (stereo unspecified)	6%	15	-3%	7%	20*
O=C(Oc1cccnc1)c1ccco1	-1%	30	-20%	-1%	-2
O=C(Nc1ccc(N2CCCCC2)cc1)c1cncc(Br)c1	-19%	141*	x	-10%	28
O=C(O)c1cccc(C(=O)O)c1Br	-1%	-6	-29%	-11%	-4
CCN(CC)S(=O)(=O)c1ccc(N=Nc2c(C)[nH]n(C(N)=S)c2=O)cc1	1%	73*	u	-4%	40*
CCC(=O)Nc1cccc(C2=NN(c3ccccc3)C(c3ccc(OC)cc3)C2)c1 (stereo unspecified)	-3%	-15	-1%	4%	2
CC(C)(C)C(=O)Nc1ccc(C(=O)N/N=C/c2ccccc2OC(=O)c2ccccc2)cc1	2%	-15	0%	-4%	4
CCOc1ccc(N=Nc2c(N)[nH][nH]c2=O)cc1	u	68*	-9%	19%	78*
CCOc1ccc(OCCCC(=O)NC2=NCCS2)cc1	0%	-19	-2%	3%	-7
Cc1cccc(-n2c(Cc3ccccc3)n[nH]c2=S)c1	7.1µM*	-26	3%	3%	-2
COc1cccc(CNC(=O)CCNC(=O)c2ccccc2OC)c1	-10%	-4	x	0%	1
Cc1cc(C)cc(NC(=O)Nc2cccc(S(N)(=O)=O)c2)c1	6%	12	1%	5%	-1
O=C(O)c1cccc(-c2nnn(Cc3ccccc3)n2)c1	1%	63*	u	-13%	70*
CCC(Cc1ccccc1)NC(=O)c1cc(S(=O)(=O)N2CCCCC2)c[nH]1 (stereo unspecified)	-1%	-8	2%	-13%	2
Cc1ccc(-c2nc(CS(=O)(=O)CC(=O)NCCCN(Cc3ccccc3)C(C)C)c(C)o2)cc1	-1%	-9	-5%	19%	-3
SMILES	LmPK inhibitor	Shiga toxin inh	Giardia FBPA inh	NS1 inh	Cycloheximide cs
COc1ccc(CNC(=O)C2CCN(C(=O)c3csc(Nc4ccc(C)cc4)n3)CC2)cc1	10%	16	0%	-6%	9
CCc1ccc(NC(=O)C(C)OC(=O)CC(NC(C)=O)c2ccccc2)cc1 (stereo unspecified)	1%	29	0%	u	33*
Cc1cc(N2CCN(C)CC2)nc2ccccc12	-2%	4	-3%	-1%	-1
Nc1ccc(C(=O)C(=O)c2ccc(N)cc2)cc1	-1%	2	10%	-1%	6
CC(/C=C/C(=O)NO)=C\[C@@H](C)C(=O)c1ccc(N(C)C)cc1	x	28	3%	x	-4
Cc1cc(C)c(C#N)c(Sc2ccccc2N)n1	9%	72*	0%	x	32*
CCOc1ccc2nc(NC(=O)CC3Oc4ccccc4NC3=O)sc2c1 (stereo unspecified)	2%	55	3%	5%	8
COc1ccc2c(OC)cc(-c3ccccc3)nc2c1	6%	12	0%	-9%	-1
O=C(O)[C@@H](O)c1ccc(F)cc1	x	x	x	-9%	x
Cc1ccccc1N/C(SCc1ccc(Cl)cc1)=C(/C#N)C(=O)NCc1ccco1	2%	112*	-12%	7%	41*
O=c1c(-c2ccnn2-c2ccc(F)cc2)cnc2n1CCS2	9%	-28	2%	1%	-1
CCOC(=O)COC(=O)c1ccc(O)cc1	-1%	47	3%	-12%	15
C[C@]1(c2ccccc2)OC(C(=O)O)=CC1=O	x	x	-1%	x	x
Cc1cc(NC(=O)Cc2cccs2)no1	3%	-11	-4%	u	1
CCn1c(SCC(=O)c2ccccc2)nnc1-c1cccs1	-13%	77*	-13%	-19%	66*
N#Cc1c(N2CCSCC2)nsc1-c1ccccc1Cl	6%	43	-1%	-56%	29*
Cc1cc(C(=O)Nc2ccccc2[N+](=O)[O-])cs1	-1%	-2	x	1%	9
N/C(Cc1cccc2ccccc12)=N\OC(=O)c1ccccc1F	1%	23	x	-18%	23*
COc1ccc(COC(=O)C2=C(C)NC(=O)NC2c2ccccc2)cc1 (stereo unspecified)	4%	-13	2%	11%	-2
CCc1ccc(OCCNC(=O)c2cccs2)cc1	4%	53*	-5%	-56%	41*
CC(=O)N1CCN(c2ccc(NC(=O)c3ccccc3C)cc2)CC1	-7%	4	11%	7%	10*
O=C(Nc1ccc(S(=O)(=O)NCc2ccccc2)cc1)Nc1ccc2c(c1)OCO2	-2%	81*	-6%	9%	28*
Cc1ccc2c(C(=O)CSc3ccccc3)c(C)[nH]c2c1	-4%	34	6%	-5%	8
CCc1ccc(NCCC(=O)c2ccc(Cl)cc2)cc1	0%	-6	x	-4%	-1
Cc1[nH]c2ccccc2c1C(=O)CSc1ccccn1	-5%	45	-21%	-5%	40*
COc1cccc(C(=O)Nc2ccc3c(c2)C(=O)N(CC2CCCO2)C3=O)c1 (stereo unspecified)	-5%	55*	x	-9%	44*
Cc1cccc(NC(=O)c2n[nH]c([N+](=O)[O-])c2Br)c1C	-20%	67*	-10%	x	22*
